Consider 37 compounds from PubChem BioAssay (NCATS).

Inconclusive results are not listed. Where a call stands in place of a potency, no number is given. Activity calls are given as the source filed them. Calls follow the shape of the dose curve; as a rule, active = well fitted inhibition curve with a large enough effect; inconclusive = small, poorly fitted or top-dose-only effect, or effect the other way; inactive = flat fitted curve, though single readings scatter.
Potency is read from the fitted curve at half-maximal effect.

ATP-dependent 6-phosphofructokinase (Trypanosoma brucei brucei), sequence (O15648 whole entry, looked up): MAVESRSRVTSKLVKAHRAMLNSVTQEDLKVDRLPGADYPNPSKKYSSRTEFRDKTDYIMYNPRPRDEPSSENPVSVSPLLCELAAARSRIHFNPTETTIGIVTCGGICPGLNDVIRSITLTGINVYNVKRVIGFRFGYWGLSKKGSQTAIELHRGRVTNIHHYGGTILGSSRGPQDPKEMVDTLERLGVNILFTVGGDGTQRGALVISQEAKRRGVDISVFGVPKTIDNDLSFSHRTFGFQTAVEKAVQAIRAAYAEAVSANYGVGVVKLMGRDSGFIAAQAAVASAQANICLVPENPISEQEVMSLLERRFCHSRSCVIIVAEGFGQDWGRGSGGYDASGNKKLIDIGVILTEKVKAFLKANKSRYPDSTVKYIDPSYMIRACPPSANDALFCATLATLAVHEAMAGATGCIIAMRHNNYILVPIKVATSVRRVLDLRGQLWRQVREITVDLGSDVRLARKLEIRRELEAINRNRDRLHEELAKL

The test has as its target ATP-dependent 6-phosphofructokinase (Trypanosoma brucei brucei) (UniProt O15648). Kind of test: qHTS Assay to Find Inhibitors of T. brucei phosphofructokinase: hit validation (AID 492961). Conditions: T. brucei PFK, ADP-Glo luminescence; series mostly up to 51.4 µM. In short, it runs like this: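 Inhibition of parasite PFK is measured as reduced ADP formation, quantified via luciferase after ATP depletion. Assay used 0.1 mM ATP, 0.5 mM F6P, 1.25 nM enzyme, 45 min incubation.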
(qHTS replaces the single test concentration by a dilution series.)
For `CN1CCc2cccc3c2[C@H]1Cc1ccc(O)c(O)c1-3`, the Potency is 12.6 µM (active).

As for `CCC(C(=O)OCCOCCN(CC)CC)c1ccccc1` (configuration not stated), the Potency entry was “inactive”.

Regarding `COC(=O)C(c1ccccc1Cl)N1CCc2sccc2C1` (configuration not stated), the Potency result is “inactive”.

As to `Cc1cccc(C)c1NC(=O)c1ccccc1C(=O)O`, the Potency entry was “inactive”.

Take `Cc1cccc(C)c1NC(=O)CN1CCCC1`: the Potency result is “inactive”.

As to `CCCCCCCCCCCCOCCOCCOCCOCCOCCOCCOCCOCCOCCO`, the Potency entry was “inactive”.

For `CC(C)(C)CC(C)(C)c1ccc(O)c(-n2nc3ccccc3n2)c1`, the Potency result was “inactive”.

For the compound `OCCOCCN1CCN(C2=Nc3ccccc3Sc3ccccc32)CC1`, the Potency result is “inactive”.

For `CCCCc1cc2ccccc2c(OCCN(C)C)n1`, the Potency result was “inactive”.

As for `CC(=O)Nc1ccc(OCC(O)CNC(C)C)cc1` (configuration not stated), the Potency entry is “inactive”.

Consider `C#C[C@]1(O)CC[C@H]2[C@@H]3CCc4cc(OC)ccc4[C@H]3CC[C@@]21C`, for which the Potency entry is “inactive”.

In the case of `COc1cc(C(=O)NCc2ccc(OCCN(C)C)cc2)cc(OC)c1OC`, the Potency entry is “inactive”.

Consider `O=C1C(=O)c2ccccc2C(O)=C1C1CCC(c2ccc(Cl)cc2)CC1` (configuration not stated), for which the Potency entry is “inactive”.

For `Cc1cccc(C)c1NC(=O)CN1CCCCCC1`, the Potency result is “inactive”.

For `CCOC(=O)C(C#N)=C(c1ccccc1)c1ccccc1`, the Potency result was “inactive”.

As to `Oc1c(Cl)cc(Cl)c(Cl)c1Cc1c(O)c(Cl)cc(Cl)c1Cl`, the Potency result is “inactive”.

Consider `CC(C)Cc1ccc(CC(=O)O)cc1`, for which the Potency result is “inactive”.

Consider `C#C[C@]1(OC(C)=O)CC[C@H]2[C@@H]3CCC4=C/C(=N/O)CC[C@@H]4[C@H]3CC[C@@]21CC`, for which the Potency entry was “inactive”.

As for `O=C(Nc1ccc([N+](=O)[O-])cc1)Nc1ccc([N+](=O)[O-])cc1`, the Potency entry was “inactive”.

Regarding `FC1(F)C(F)(F)C(F)(F)C2(F)C(F)(F)C(F)(F)C(F)(F)C(F)(F)C2(F)C1(F)F` (configuration not stated), the Potency entry is “inactive”.

In the case of `COc1cc(NS(=O)(=O)c2ccc(N)cc2)ncn1`, the Potency result is “inactive”.

As for `O=C(c1ccc(F)cc1)C1CCN(CCn2c(=S)[nH]c3ccccc3c2=O)CC1`, the Potency entry is “inactive”.

For `CCCCCCCCCCCCCC[N+](C)(C)Cc1ccccc1`, the Potency result is “inactive”.

As for `CCOC(=O)c1ccc(N)cc1`, the Potency entry is “inactive”.

In the case of `COc1cc(C(=O)N2CCCCCCC2)cc(OC)c1OC`, the Potency result is “inactive”.

`CN1CCN(CCC(=O)N2c3ccccc3Sc3ccc(C(F)(F)F)cc32)CC1`: the Potency result is “inactive”.

Take `Nc1nc(N)c(-c2ccccc2)s1`: the Potency entry was “inactive”.

With `O=S(=O)(O)c1ccc(O)cc1`, the Potency result was “inactive”.

In the case of `CC(=O)OC[C@H]1O[C@@H](n2ncc(=O)[nH]c2=O)[C@H](OC(C)=O)[C@@H]1OC(C)=O`, the Potency result is “inactive”.

Consider `CC(=O)OCC(=O)[C@H]1CC[C@H]2[C@@H]3CCC4=CC(=O)CC[C@]4(C)[C@H]3CC[C@]12C`, for which the Potency result is “inactive”.

As to `CC(C)(C)NC[C@H](O)COc1cccc2c1CCCC2=O`, the Potency entry was “inactive”.

Take `COc1ccc(CCN(C)CCCN2CCc3cc(OC)c(OC)cc3CC2=O)cc1OC`: the Potency result was “inactive”.

Take `O=C(CN1CCN(Cc2ccc3c(c2)OCO3)CC1)N1c2ccccc2Sc2ccccc21`: the Potency result is “inactive”.

For the compound `CN1CCN(c2c(F)cc3c(=O)c(C(=O)O)cn4c3c2SCC4)CC1`, the Potency entry is “inactive”.

In the case of `CCCCN=C(N)N=C(N)N`, the Potency result is “inactive”.

Consider `CN(C)C(=O)Nc1ccc(Cl)c(Cl)c1`, for which the Potency result was “inactive”.

In the case of `CC(C)(Cc1c[nH]c2ccccc12)NCC(O)COc1ccccc1C#N` (configuration not stated), the Potency entry is “inactive”.
